ELG1 genotoxic – qHTS screen for small molecules that induce genotoxicity in human embryonic kidney (HEK293T) cells expressing luciferase-tagged ELG1; HEK293T ELG1-luciferase reporter, luminescence, 16 h; Potency, µM (top dose mostly 46 µM), actives largely listed as activators; actives 1.3% (n = 330,000); note: nearly all actives have a fitted effect of over 60% in size
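Genotoxicity was scored as increased ELG1-luciferase reporter signal, measured by ONE-Glo luminescence (30 min, room temperature). Compound or vehicle exposure of the HEK293T reporter cells lasted 16 hr at 37°C.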
SMN2 splice up – qHTS Assay for Enhancers of SMN2 Splice Variant Expression | Potency, µM (highest dose often 46.1 µM), actives largely listed as activators | actives 2.8% (n = 210,000) | HEK293 SMN2-luciferase splicing reporter, luminescence, 30-36 h; note: nearly all actives have a fitted effect of over 55% in size
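HEK293 cells carry an SMN2 minigene-luciferase reporter in which exon 7 inclusion puts luciferase in frame. Cells were seeded at 2000 cells/well, attached for 10-12 hours, then exposed to compounds for 30-36 hours at 37C before ONE-Glo luminescence.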
Rab9 promoter act – qHTS Assay for Rab9 Promoter Activators; actives 2.8% (n = 320,000); Huh7 Rab9 promoter-luciferase reporter, luminescence, 24 h; AID 485297, 2010; Potency, µM (top dose mostly 9.22 µM), most hits filed as activators; note: nearly all actives have a fitted effect of over 60% in size
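Huh7 cells stably carrying Rab9 promoter–luciferase reporter, plated 1500 cells/well, compound added after 2 h and incubated 24 h at 37 °C; luciferase luminescence then read after 10 min with detection reagent.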
FLuc modulator – qHTS profiling assay for firefly luciferase inhibitor/activator using purifed enzyme and Km concentrations of substrates (counterscreen for miR-21 project). Potency, µM (highest dose often 57.5 µM), most hits filed as inhibitors. actives 6.9% (n = 360,000). AID 588342, 2011. purified FLuc, Km substrates, luminescence inhibition. Luciferin 4-monooxygenase (Photinus pyralis), P08659; note: nearly all actives have a fitted effect of over 55% in size
Target sequence (P08659 whole entry, looked up): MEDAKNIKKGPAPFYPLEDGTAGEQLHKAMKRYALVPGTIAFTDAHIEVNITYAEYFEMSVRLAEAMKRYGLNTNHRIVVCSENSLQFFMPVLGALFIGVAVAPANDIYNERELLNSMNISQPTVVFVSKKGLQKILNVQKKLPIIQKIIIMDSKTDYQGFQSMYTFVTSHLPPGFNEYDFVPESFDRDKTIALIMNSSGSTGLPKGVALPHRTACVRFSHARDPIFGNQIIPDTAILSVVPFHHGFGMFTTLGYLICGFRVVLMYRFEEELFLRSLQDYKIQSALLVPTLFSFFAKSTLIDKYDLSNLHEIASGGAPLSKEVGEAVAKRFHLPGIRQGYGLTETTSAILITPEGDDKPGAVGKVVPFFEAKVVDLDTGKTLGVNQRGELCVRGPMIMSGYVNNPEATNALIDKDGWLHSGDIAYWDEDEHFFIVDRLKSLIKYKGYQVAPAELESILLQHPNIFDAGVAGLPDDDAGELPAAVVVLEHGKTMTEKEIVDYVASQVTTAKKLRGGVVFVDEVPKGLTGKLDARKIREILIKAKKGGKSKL
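Purified P. pyralis luciferase (10nM final) with 10uM D-luciferin and 10uM ATP (Km levels) in 50mM Tris acetate pH 7.5, 10mM Mg acetate, 0.01% Tween-20, 0.05% BSA; qHTS 6-point titration, ~60 µM downward; luminescence read.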
NPC1 promoter act – qHTS Assay for NPC1 Promoter Activators; AID 485313, 2010; Huh7 NPC1 promoter luciferase reporter, 24 h; actives 2.4% (n = 320,000); Potency, µM (series often up to 9.22 µM), hits mostly activators; note: nearly all actives have a fitted effect of over 60% in size
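Quantitative HTS used a cell-based reporter: Huh7 cells stably bearing the NPC1 promoter upstream of luciferase were treated with compounds for 24 h, and promoter activation was read as luminescence.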
Of the large screens only hits and unclear results are named; the others gave an inactive call. Sampled rows, rich in hits. Any-hit rate of the full collection: about 7.4%. Calls come from the whole dose curve; as a rule, active = well fitted curve in the direction sought with a large enough effect; inconclusive = small, poorly fitted or top-dose-only effect, or another doubt; inactive = no such curve, though single readings can be large; an effect the other way counts as inactive or inconclusive.

CCN(CC)c1ccc(-c2nnc(SCC(=O)N(CCOC)c3c(N)n(CC(C)C)c(=O)[nH]c3=O)o2)cc1	FLuc modulator 6.75µM (no result: SMN2 splice up)
CCOC(=O)C1CCCN(C(=O)c2cc(COc3ccc(C)nc3)on2)C1 (centres undefined)	FLuc modulator inconclusive (no result: SMN2 splice up)
CCOC(=O)Cc1nn(C)c(=O)c2ccccc12	SMN2 splice up 5.6µM
CCOC(=O)c1ccc(CSc2ncn[nH]2)o1	none
CCC1CCC(C(=O)NC(C(=O)Nc2cccc(OC)c2)C(C)C)CC1 (centres undefined)	none (no result: ELG1 genotoxic, Rab9 promoter act, NPC1 promoter act)
O=C(Nc1ccc(C#Cc2ccccc2)cc1)C1CC1	ELG1 genotoxic inconclusive, SMN2 splice up 3.5µM, Rab9 promoter act 1.4µM, FLuc modulator 5.4µM, NPC1 promoter act 2.5µM
COc1cccc(CNC(=O)C2CCCN(c3nn4c(=O)cc(C)nc4s3)C2)c1 (centres undefined)	ELG1 genotoxic inconclusive
COC(=O)c1sc(NC(=S)NC(=O)c2cccc(C)c2)nc1C	ELG1 genotoxic inconclusive, Rab9 promoter act inconclusive, FLuc modulator inconclusive
CSc1ncccc1C(=O)OCc1ccccc1F	FLuc modulator 15µM, NPC1 promoter act inconclusive
O=C(c1ccc(Cn2cc([N+](=O)[O-])cn2)o1)N1CCCCCC1	none (no result: SMN2 splice up)
COc1cccc(N2CCN(C(=O)c3ccc4nc(N5CCCCC5)sc4c3)CC2)c1	ELG1 genotoxic inconclusive, Rab9 promoter act inconclusive, FLuc modulator 19µM, NPC1 promoter act inconclusive
CN1c2ccsc2C(=O)/C(=C\Nc2cccc(C(F)(F)F)c2)S1(=O)=O	FLuc modulator inconclusive (no result: SMN2 splice up)
O=C[C@@H]1CCCN1C(=O)[C@@H]1CCCN1C(=O)OCc1ccccc1	none (no result: ELG1 genotoxic, Rab9 promoter act, FLuc modulator, NPC1 promoter act)
C=CCc1c(O)c(CC)cc2c(C)cc(=O)oc12	none (no result: SMN2 splice up)
NC1=NC(=O)C2(COC(c3cccnc3)OC2)S1 (centres undefined)	none
CC(C)c1ccc2[nH]c3nc(SCC(=O)N4CCOCC4)nnc3c2c1	SMN2 splice up inconclusive, FLuc modulator 6.75µM
COc1ccc(CNc2ncnc3c2[nH]c2cc(OC)c(OC)cc23)cc1	FLuc modulator 24µM (no result: SMN2 splice up)
COc1ccc(CNc2ccc(C)c(C)c2)cc1	ELG1 genotoxic inconclusive, Rab9 promoter act inconclusive, FLuc modulator 15.1µM, NPC1 promoter act inconclusive
COc1ccc(-c2nc(C#N)c(NCC3CCCO3)o2)cc1 (centres undefined)	SMN2 splice up inconclusive, FLuc modulator 13µM
O=C1OC(Cc2ccccn2)C(O)=C1C1=NCCCCN1 (centres undefined)	ELG1 genotoxic inconclusive, SMN2 splice up 10µM, Rab9 promoter act 2.2µM, FLuc modulator inconclusive, NPC1 promoter act 2.2µM
O=C(N/N=C/c1ccc(-c2cccc([N+](=O)[O-])c2)o1)c1ccc([N+](=O)[O-])cc1	none
Cc1ccc(C(=O)N/C(=C\c2cn(C)c3ccccc23)C(=O)NCCN2CCOCC2)cc1	none (no result: SMN2 splice up)
CCc1ccc(NC(=O)c2cnc3scc(C)n3c2=O)cc1	ELG1 genotoxic 18µM, SMN2 splice up 8.9µM, Rab9 promoter act 4.5µM, FLuc modulator inconclusive, NPC1 promoter act inconclusive
Cc1ccc(/C(N)=N/OC(=O)CSc2ccccc2)cc1	ELG1 genotoxic inconclusive, SMN2 splice up 11µM, Rab9 promoter act 3.5µM, FLuc modulator 1.7µM, NPC1 promoter act 2.5µM
C=CCn1c(COc2ccc3c(c2)CCCC3)nnc1SCC(=O)Nc1cccc(SC)c1	FLuc modulator 13µM
Cc1cc(C)c2c(CN3CCC(C)CC3)cc(=O)oc2c1	ELG1 genotoxic inconclusive, Rab9 promoter act inconclusive, FLuc modulator 15.1µM, NPC1 promoter act inconclusive (no result: SMN2 splice up)
C=CCn1c(SCc2csc(-c3ccc(C)cc3)n2)nnc1-c1ccccc1OC	FLuc modulator 21.3µM (no result: SMN2 splice up)
O=C(c1ccc(Cl)c([N+](=O)[O-])c1)N1CCN(Cc2ccc3c(c2)OCO3)CC1	none
CCCN1CCC(=O)N([C@H](CSc2ccc(OC)cc2)CC(C)C)CC1	ELG1 genotoxic inconclusive, Rab9 promoter act inconclusive, FLuc modulator 15µM, NPC1 promoter act inconclusive (no result: SMN2 splice up)
N#Cc1cc2cc3c(cc2nc1N1CCCCC1)OCCO3	ELG1 genotoxic inconclusive, SMN2 splice up 13µM, Rab9 promoter act 6.3µM, FLuc modulator 4.3µM, NPC1 promoter act inconclusive
CC(=O)N/C(N)=N/c1nc2cc([N+](=O)[O-])ccc2o1	ELG1 genotoxic inconclusive, Rab9 promoter act 3.2µM, FLuc modulator inconclusive, NPC1 promoter act inconclusive (no result: SMN2 splice up)
Cc1cccc(C)c1NC(=O)CNC(=O)c1ccc2nc[nH]c2c1	none (no result: SMN2 splice up)
COc1ccc(-n2nc(C(=O)NCC(=O)Nc3cc(OC)c(OC)c(OC)c3)c3ccccc3c2=O)cc1OC	none (no result: SMN2 splice up)
CN(C)c1nc(NCc2ccccc2)nc(N/N=C/c2ccccc2F)n1	none
Cc1ccc(NC(=O)COc2ccccc2C=O)cc1Cl	ELG1 genotoxic inconclusive, Rab9 promoter act 2.5µM, FLuc modulator 0.85µM, NPC1 promoter act 2µM (no result: SMN2 splice up)

High-throughput results: PubChem, National Center for Advancing Translational Sciences (NCATS)
